# Experimental data: PubChem BioAssay AID488890 (Southern Research Specialized Biocontainment Screening …, 2010)
# Out of some 320,000 compounds screened, about 1,300 (0.41%) were called active. Not shown: some 3% with an inconclusive outcome. No rule for the calls is given here. The list is a sample of the results. Measured potencies and affinities stand elsewhere.
# Experiment: growth inhibition of non-replicating M. tuberculosis (AID 488890);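 also: plate controls were DMSO cells for no effect and high antibiotic wells for full effect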
# Conditions: Mycobacterium tuberculosis non-replicating, at 25 µM, stronger effect = higher value
row,SMILES,inhibition [%]
1,CCCc1nc(SCc2ccc(Cl)cc2Cl)n[nH]1,2.74
2,Nc1nc(SCc2ccc(Cl)cc2Cl)n[nH]1,1.74
3,Cc1cccc2nc(CNC(=O)C3CCC(=O)N(Cc4ccccc4F)C3)cn12 (stereo not given),-13.7
4,CC(C)n1c(SCC(=O)Nc2ccc(F)cc2)nnc1C1CC1,-1.85
5,Cc1nn(C(=O)CCC(=O)NCc2ccc(OC(C)C)cc2)c2ccccc12,-4.46
6,CN(C#N)c1nccc(-c2cccs2)n1,19
7,COc1ccc(CCNC(=O)c2ccc(Cl)cc2)cc1,74.1
8,COc1ccc(C(=O)NCC(=O)NCC(=O)OCc2ccc(Cl)cc2)cc1,-0.72
9,Cc1ccc(C(=O)/C=C\NCc2ccccc2)cc1,37.6
10,COc1ccc(C(=O)NNC(=O)Nc2ccc(Cl)cc2)cc1,-7.99
11,COc1ccc(N/C=C/C(=O)c2ccc(Cl)cc2)cc1,45.2
12,Cc1ccc(N/C=C/C(=O)c2ccc(C)cc2)cc1,19.2
13,COC(=O)c1sc2nc(N3CCCCC3)c3c(c2c1N)CCCC3,1.1
14,COC(=O)C1=C(C)OC(N)=C(C#N)C1c1ccc(OC)c(CSc2ccccn2)c1 (stereo not given),10.8
15,Cc1ccn2c(=O)nc(SCC(=O)N3CCCC3)nc2c1,8.52
16,O=C(CN1CCCCC1)N/N=C/c1ccc(Cl)cc1Cl,-4.16
17,O=C1CCC(=O)N1CNc1cccnc1,3.84
18,COc1ccc(NCN2C(=O)CCC2=O)cc1,61
19,COc1ccccc1-c1cn(C(C)(C)C)nc1C,-1.55
20,O=C(N/N=C/c1cc(Br)c(O)c(Br)c1)c1cccc(C(F)(F)F)c1,21
21,O=C(N/N=C/c1cccc(C(F)(F)F)c1)c1ccc(O)cc1,16.8
22,C[C@H](CO)N1C[C@H](C)[C@@H](CN(C)S(=O)(=O)c2cn(C)cn2)Oc2ccc(NC(=O)NC3CCCCC3)cc2C1=O,-8.37
23,Cc1ccc(S(=O)(=O)N2CCOCC2)cc1C(=O)N1CCN(c2ccc(C(F)(F)F)cn2)CC1,7.63
24,CCCOc1cc(C)c(S(=O)(=O)NCc2cccs2)cc1C,6.87
25,Cc1cc(NCCO)nc(-n2nc(C)cc2C)n1,39.2

row,SMILES,inhibition [%]
1,COc1ccc(Nc2cc(C)nc(N3CCOCC3)n2)cc1,11.6
2,CNc1cc(C)nc(-n2nc(C)cc2C)n1,77.6
3,CCOc1ccc(Nc2cc(C)nc(N3CCOCC3)n2)cc1,4.96
4,COC1(c2cc(-c3ccccc3)nc(N)n2)CCCCC1,39.4
5,CC1CN(C(C)C(=O)NC(c2ccccc2)c2ccccc2)CC(C)O1 (stereo not given),-1.17
6,Cc1cc(NC(=O)CSc2nnnn2-c2ccc(C)c(C)c2)no1,-1.12
7,O=C(C1CCCN(S(=O)(=O)c2ccc(Br)cc2)C1)N1CCOCC1 (stereo not given),-4.37
8,COCCn1cnc2c1c(=O)[nH]c(=O)n2Cc1ccccc1,-2.83
9,Cc1[nH]n2c(=O)c3c(nc2c1-c1ccc(F)cc1)CCCC3,18.2
10,N#Cc1c[nH]n2c(=O)c3c(nc12)CCC3,-2.17
11,O=c1c2c(nc3c(-c4cccc(Br)c4)c[nH]n13)CCCC2,76.9
12,Cc1[nH]n2c(=O)c3c(nc2c1-c1cccc2ccccc12)CCC3,61.6
13,Cc1ccc(S(=O)(=O)/N=C(/Nc2ccc(F)cc2F)c2ccc(F)cc2)cc1,-16.3
14,CC(Oc1ccc(Cl)cc1Cl)C(=O)Nc1ncccn1 (stereo not given),61.7
15,Cc1cccc(C)c1OC(=O)CCN1C(=O)C2C3C=CC(C4CC34)C2C1=O (stereo not given),67.5
16,Cc1ccc(SCC(=O)NCC2COc3ccccc3O2)cc1 (stereo not given),29.9
17,CC(C)(C)/C(O)=C/c1nc2ccccc2[nH]c1=O,-2.24
18,Cc1ccc2oc(=O)c(/C=C(\O)CC(C)C)nc2c1,-17.2
19,c1ccc2oc(CCc3nc4ccccc4o3)nc2c1,-3.04
20,C/C(O)=C/c1nc2ccccc2[nH]c1=O,1.47
21,Cc1ccc2oc(=O)c(/C=C(\O)C(C)(C)C)nc2c1,-1
22,CCS(=O)(=O)CCSc1nc2ccccc2o1,-14.9
23,Cc1ccc(C(=O)CN2C(=O)NC3(CCCCCC3)C2=O)c(C)c1,-9.85
24,CCOc1ccc(-c2nnc3sc(COc4ccc(Cl)cc4)nn23)cc1,-1.47
25,CS(=O)(=O)Nc1cccc(C2=NN(C(=O)c3ccccc3Cl)C(c3ccccc3O)C2)c1 (stereo not given),30.8

row,SMILES,inhibition [%]
1,CC1CCN(S(=O)(=O)c2cccc(C(N)=O)c2)CC1,0.16
2,CCn1c(CCCCc2n[nH]c(=S)n2CC)n[nH]c1=S,-11.8
3,CC(=O)Nc1ccc(NC(=O)C2CCN(C(=O)NC3CCCCC3)CC2)cc1,-3.9
4,Cn1nc(C(=O)NNC(=O)C2CSC3(C)CCC(=O)N23)c2ccccc2c1=O (stereo not given),-11.1
5,O=C(NCCCn1ccnc1)c1cc2cc([N+](=O)[O-])ccc2oc1=O,-4.48
6,Cc1ccc2[nH]c(C)c(CCNC(=O)c3c(N)no[n+]3[O-])c2c1,28.6
7,COC(=O)c1ccc(-c2csc(NC(=O)C3=COCCO3)n2)cc1,34.1
8,CC(C)NC(=O)c1cc(=O)n(C)c(=O)n1C,1.53
9,Cc1nn(C)c(Oc2ccc(Cl)cc2)c1C(=O)O,5.18
10,O=S(=O)([N-]c1nc2ccccc2nc1-n1cc[n+](Cc2ccccc2)c1)c1ccc(Br)cc1,8.51
11,Cc1cccn2c(=O)c3cc(C(=O)N4CC(C)CC(C)C4)sc3nc12 (stereo not given),0.79
12,Cn1c(=O)[nH]c(=O)c2c1nc(N)n2Cc1ccccc1,-16.3
13,Cc1cc(C)n(-c2nc3c(c(=O)[nH]c(=O)n3C)n2CC(C)C)n1,0.87
14,CSc1nc2c(c(=O)[nH]c(=O)n2C)n1Cc1ccccc1,4.61
15,CC(C)Cn1c(NCCN(C)C)nc2c1c(=O)[nH]c(=O)n2C,-11.4
16,O=C(Nc1nnc(S(=O)(=O)N2CCCC2)s1)c1cccc([N+](=O)[O-])c1,43.7
17,NC(=O)c1ccc[n+](Cc2ccccc2)c1,-8.91
18,CC(C)(C)C1CCC(C(=O)Nc2ccccc2)CC1 (stereo not given),77.8
19,CCN1CCCC1CNC(=S)Nc1ccc(C(C)=O)cc1 (stereo not given),16.8
20,COc1cc(/C=C2\SC(c3ccc(C)cc3)=NC2=O)cc(OC)c1OC,16.6
21,COc1cc(/C=C2\N=C(C)OC2=O)cc(OC)c1OC,-3.11
22,CCCC1CC(C)(C(=O)CSc2n[nH]c(-c3ccccc3)n2)OC1=O (stereo not given),-9.58
23,CCOc1nc2ccccc2cc1/C=C/C(=O)O,16.5
24,Cc1ccc(N2C(=O)CC(N3CCSCC3)C2=O)c(C)c1 (stereo not given),66.2
25,O=C1CC(N2CCSCC2)C(=O)N1c1ccccc1 (stereo not given),17.6
